From the supplement of paper PMC10849652
About 8,800 targets were measured; listed, in parts, are those with a hit and a random draw of the rest. About 0.5% of all pairs of compound and target were hits.

Tests used:
Assay in all cases: log2 fold change, soluble protein after heating vs DMSO (PISA); higher = thermal stabilisation; K562 lysate, 10 uM; active = over 0.2 and 3.5 SD of the protein, either way, in both replicates (recomputed)
erlotinib = compound: C#Cc1cccc(Nc2ncnc3cc(OCCOC)c(OCCOC)cc23)c1 [erlotinib]
In short: (§1)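 Log-two fold change in thermal stability relative to solvent controls is reported from duplicates. For each sample, crude K562 extract from dounce-homogenised pellets in PBS pH 7.4 with 1 mM MgCl2, at 1 mg/mL protein, was treated with 10 μM compound for 30 min. Aliquots heated for 3 min across 48°C-58°C were pooled, brought to 0.5% NP-40 at 4°C and cleared at 21,000xg for 90 min. The supernatant was quantified by TMTpro 16plex LC-MS/MS with channel sums equalised.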

[1] = compound: C/C(=N\NC(=O)C1=CC(=CC=C1)S(=O)(=O)N2CCOCC2)/C3=C(C=CC(=C3)Cl)O
In short: as §1

[2] = compound: C1=CC(=CC=C1C2=NC3=C(N2)C=C(C=C3)C(=O)N)OC4=CC=C(C=C4)Cl
In short: as §1

[3] = compound: C1=CC2=C(C=CC(=C2)/C=C\3/C(=O)NC(=NCC4=CC=CS4)S3)N=C1
In short: as §1

[4] = compound: C1=CC2=NC=CN=C2C=C1/C=C/3\C(=O)NC(=O)S3
In short: as §1

[5] = compound: C1=CC=C(C=C1)C2=NC(=C(N2)C3=CC=NC=C3)C4=CC(=C(C=C4)Cl)O
In short: as §1

[6] = compound: C1=CC=C2C(=C1)C3=NNC4=CC=CC(=C43)C2=O
In short: as §1

[7] = compound: C1CCN(C1)C(=O)NC2=CC=CC(=C2)NC3=NC=C(C(=N3)NCCC4=CN=CN4)Br
In short: as §1

[8] = compound: C1CN(CCC1(CC2=CC=C(C=C2)Cl)N)C3=NC=NC4=C3C=CN4
In short: as §1

IRAK-1-4 Inhibitor I = compound: C1COCCN1CCN2C3=CC=CC=C3N=C2NC(=O)C4=CC(=CC=C4)[N+](=O)[O-] [IRAK-1-4 Inhibitor I]
In short: as §1

Measured: log2 fold change

ATAD3B (UniProt Q5T9A4)
Sequence of UniProt Q5T9A4 (Q5T9A4 whole entry, looked up): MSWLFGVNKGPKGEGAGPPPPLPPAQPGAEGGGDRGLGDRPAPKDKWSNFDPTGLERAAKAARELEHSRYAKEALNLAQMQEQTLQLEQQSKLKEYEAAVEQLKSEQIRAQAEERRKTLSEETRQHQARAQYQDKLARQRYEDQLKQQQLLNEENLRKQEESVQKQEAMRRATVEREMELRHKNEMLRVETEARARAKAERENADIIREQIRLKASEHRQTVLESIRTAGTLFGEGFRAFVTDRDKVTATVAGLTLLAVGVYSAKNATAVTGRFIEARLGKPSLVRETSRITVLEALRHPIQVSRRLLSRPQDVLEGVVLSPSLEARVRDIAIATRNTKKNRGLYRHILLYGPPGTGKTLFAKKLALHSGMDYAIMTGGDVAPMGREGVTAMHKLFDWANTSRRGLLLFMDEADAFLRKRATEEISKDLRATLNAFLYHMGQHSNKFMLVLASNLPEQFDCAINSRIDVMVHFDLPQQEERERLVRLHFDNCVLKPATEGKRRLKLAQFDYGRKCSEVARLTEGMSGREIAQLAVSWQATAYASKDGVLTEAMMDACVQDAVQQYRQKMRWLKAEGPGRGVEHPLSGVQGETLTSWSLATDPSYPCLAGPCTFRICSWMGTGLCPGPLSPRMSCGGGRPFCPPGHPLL
inactive: erlotinib -0.016 | [1] 0.031 | [2] -0.111 | [3] 0.029 | [4] 0.019 | [5] -0.017 | [6] 0.096 | [7] 0.018 | [8] -0.009 | IRAK-1-4 Inhibitor I 0.032

CELF1 isoform 4 (UniProt Q92879)
inactive: erlotinib -0.101 | [1] -0.039 | [2] 0.013 | [3] 0.055 | [4] 0 | [5] -0.031 | [6] -0.03 | [7] -0.002 | [8] -0.043 | IRAK-1-4 Inhibitor I -0.045

C2CD5 isoform 3 (UniProt Q86YS7)
Sequence of UniProt Q86YS7 (Q86YS7 whole entry, looked up): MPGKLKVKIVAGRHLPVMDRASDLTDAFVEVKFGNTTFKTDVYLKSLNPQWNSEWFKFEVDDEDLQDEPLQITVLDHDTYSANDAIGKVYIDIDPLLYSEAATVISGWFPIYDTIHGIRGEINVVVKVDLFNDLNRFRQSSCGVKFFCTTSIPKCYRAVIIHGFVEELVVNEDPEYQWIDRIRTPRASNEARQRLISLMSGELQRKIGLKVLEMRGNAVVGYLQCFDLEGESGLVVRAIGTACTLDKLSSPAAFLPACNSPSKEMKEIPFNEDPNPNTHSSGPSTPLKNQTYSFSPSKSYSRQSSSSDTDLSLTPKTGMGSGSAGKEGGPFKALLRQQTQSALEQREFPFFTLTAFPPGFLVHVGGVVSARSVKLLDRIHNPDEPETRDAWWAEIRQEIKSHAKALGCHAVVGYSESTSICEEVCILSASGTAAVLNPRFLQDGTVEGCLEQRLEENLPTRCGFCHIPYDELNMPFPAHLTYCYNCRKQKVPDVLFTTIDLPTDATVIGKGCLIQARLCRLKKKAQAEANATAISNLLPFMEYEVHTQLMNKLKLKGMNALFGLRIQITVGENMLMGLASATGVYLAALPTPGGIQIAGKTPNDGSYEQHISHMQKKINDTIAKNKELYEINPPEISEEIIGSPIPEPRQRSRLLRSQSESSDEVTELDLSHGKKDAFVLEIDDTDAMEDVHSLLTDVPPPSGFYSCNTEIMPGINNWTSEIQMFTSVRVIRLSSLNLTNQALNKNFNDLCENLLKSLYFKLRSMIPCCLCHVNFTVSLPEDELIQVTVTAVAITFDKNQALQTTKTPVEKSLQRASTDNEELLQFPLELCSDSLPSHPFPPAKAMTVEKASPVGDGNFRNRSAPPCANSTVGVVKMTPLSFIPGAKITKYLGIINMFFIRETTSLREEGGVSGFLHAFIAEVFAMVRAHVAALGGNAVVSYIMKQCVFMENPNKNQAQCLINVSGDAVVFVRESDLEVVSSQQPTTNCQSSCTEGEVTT
inactive: erlotinib 0.021 | [1] -0.047 | [2] 0.017 | [3] -0.024 | [4] -0.048 | [5] -0.034 | [6] -0.046 | [7] -0.045 | [8] 0.024 | IRAK-1-4 Inhibitor I 0.054

CHD3 isoform 3 (UniProt Q12873)
inactive: erlotinib 0.003 | [1] -0.022 | [2] -0.025 | [3] -0.01 | [4] 0.003 | [5] 0.002 | [6] -0.017 | [7] -0.058 | [8] 0.005 | IRAK-1-4 Inhibitor I -0.032

BUD23 isoform 3 (UniProt O43709)
inactive: erlotinib 0.074 | [1] -0.046 | [2] 0.009 | [3] -0.008 | [4] -0.097 | [5] -0.02 | [6] -0.01 | [7] -0.026 | [8] -0.033 | IRAK-1-4 Inhibitor I -0.017

CARD11 (UniProt Q9BXL7)
Sequence of UniProt Q9BXL7 (Q9BXL7 whole entry, looked up): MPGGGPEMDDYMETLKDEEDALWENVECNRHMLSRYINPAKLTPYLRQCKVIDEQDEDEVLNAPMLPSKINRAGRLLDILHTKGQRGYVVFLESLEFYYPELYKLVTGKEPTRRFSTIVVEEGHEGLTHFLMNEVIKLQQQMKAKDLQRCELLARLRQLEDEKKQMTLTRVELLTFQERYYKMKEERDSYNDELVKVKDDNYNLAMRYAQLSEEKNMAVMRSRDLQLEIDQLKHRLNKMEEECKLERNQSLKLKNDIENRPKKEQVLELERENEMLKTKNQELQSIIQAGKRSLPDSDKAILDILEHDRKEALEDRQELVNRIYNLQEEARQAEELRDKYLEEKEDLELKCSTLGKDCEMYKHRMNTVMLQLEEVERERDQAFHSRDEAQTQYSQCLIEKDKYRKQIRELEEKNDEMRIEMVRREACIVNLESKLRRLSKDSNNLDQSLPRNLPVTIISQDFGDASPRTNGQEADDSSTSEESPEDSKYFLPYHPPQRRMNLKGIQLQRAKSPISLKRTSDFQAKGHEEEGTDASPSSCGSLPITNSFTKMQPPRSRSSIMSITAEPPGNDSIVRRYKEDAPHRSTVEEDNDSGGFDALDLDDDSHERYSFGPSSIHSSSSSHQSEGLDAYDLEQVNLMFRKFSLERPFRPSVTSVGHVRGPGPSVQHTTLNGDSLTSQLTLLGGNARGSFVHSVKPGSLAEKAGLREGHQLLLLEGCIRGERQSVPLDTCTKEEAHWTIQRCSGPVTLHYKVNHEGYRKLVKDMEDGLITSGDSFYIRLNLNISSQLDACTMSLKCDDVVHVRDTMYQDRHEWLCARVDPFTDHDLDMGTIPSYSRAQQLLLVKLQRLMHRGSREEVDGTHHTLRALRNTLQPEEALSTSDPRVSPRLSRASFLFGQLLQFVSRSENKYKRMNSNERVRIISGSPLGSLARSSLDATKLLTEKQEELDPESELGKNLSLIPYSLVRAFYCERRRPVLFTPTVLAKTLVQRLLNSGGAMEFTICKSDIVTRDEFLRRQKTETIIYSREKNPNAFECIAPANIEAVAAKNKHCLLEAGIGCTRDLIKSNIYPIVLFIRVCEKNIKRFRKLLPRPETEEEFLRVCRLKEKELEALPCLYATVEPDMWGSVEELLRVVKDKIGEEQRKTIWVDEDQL
inactive: erlotinib -0.03 | [1] -0.051 | [2] 0.016 | [3] 0.061 | [4] -0.168 | [5] -0.048 | [6] -0.022 | [7] -0.042 | [8] 0.013 | IRAK-1-4 Inhibitor I -0.01

CCDC32 isoform 2 (UniProt Q9BV29)
Sequence of UniProt Q9BV29 (Q9BV29 whole entry, looked up): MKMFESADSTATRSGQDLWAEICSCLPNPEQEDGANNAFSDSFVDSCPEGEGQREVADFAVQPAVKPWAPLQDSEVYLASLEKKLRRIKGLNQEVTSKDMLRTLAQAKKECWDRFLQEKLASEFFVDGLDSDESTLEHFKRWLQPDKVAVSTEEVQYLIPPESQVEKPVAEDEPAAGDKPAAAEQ
inactive: erlotinib -0.021 | [1] 0.031 | [2] -0.027 | [3] 0 | [4] -0.014 | [5] -0.003 | [6] 0.007 | [7] 0.048 | [8] 0.049 | IRAK-1-4 Inhibitor I 0.057

ATP11A (UniProt P98196)
Sequence of UniProt P98196 (P98196 whole entry, looked up): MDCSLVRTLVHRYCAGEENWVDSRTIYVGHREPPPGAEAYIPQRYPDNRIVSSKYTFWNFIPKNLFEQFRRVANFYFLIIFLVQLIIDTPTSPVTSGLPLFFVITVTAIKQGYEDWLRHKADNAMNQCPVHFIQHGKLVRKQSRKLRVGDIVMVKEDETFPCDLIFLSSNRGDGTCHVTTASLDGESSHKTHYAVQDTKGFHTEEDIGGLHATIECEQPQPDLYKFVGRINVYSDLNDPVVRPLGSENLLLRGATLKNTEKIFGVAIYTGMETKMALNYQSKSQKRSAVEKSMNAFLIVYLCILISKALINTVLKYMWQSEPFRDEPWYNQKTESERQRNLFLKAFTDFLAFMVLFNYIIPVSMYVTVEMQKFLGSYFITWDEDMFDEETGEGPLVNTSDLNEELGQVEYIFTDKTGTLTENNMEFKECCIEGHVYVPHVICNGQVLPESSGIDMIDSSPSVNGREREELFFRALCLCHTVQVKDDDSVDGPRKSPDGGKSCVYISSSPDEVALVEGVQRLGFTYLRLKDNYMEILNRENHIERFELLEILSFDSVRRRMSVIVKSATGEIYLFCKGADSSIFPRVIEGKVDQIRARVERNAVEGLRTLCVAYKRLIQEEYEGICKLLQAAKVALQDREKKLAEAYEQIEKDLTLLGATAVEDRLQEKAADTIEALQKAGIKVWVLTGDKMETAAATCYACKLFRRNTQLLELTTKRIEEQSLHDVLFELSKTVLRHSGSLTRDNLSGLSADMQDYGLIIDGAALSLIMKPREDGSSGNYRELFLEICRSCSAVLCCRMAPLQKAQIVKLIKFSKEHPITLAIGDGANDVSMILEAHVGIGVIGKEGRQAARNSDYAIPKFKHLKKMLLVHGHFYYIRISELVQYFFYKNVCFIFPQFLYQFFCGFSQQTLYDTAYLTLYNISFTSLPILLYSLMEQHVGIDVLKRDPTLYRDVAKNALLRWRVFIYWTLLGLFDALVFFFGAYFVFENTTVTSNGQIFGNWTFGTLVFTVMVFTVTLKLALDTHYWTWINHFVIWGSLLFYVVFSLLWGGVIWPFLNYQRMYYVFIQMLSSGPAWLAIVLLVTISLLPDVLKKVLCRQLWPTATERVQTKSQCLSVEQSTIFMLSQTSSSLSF
inactive: erlotinib -0.003 | [1] -0.067 | [2] -0.033 | [3] -0.011 | [4] -0.022 | [5] 0.016 | [6] 0.102 | [7] -0.005 | [8] -0.015 | IRAK-1-4 Inhibitor I 0.087

CDK17 isoform 2 (UniProt Q00537)
Sequence of UniProt Q00537 (Q00537 whole entry, looked up): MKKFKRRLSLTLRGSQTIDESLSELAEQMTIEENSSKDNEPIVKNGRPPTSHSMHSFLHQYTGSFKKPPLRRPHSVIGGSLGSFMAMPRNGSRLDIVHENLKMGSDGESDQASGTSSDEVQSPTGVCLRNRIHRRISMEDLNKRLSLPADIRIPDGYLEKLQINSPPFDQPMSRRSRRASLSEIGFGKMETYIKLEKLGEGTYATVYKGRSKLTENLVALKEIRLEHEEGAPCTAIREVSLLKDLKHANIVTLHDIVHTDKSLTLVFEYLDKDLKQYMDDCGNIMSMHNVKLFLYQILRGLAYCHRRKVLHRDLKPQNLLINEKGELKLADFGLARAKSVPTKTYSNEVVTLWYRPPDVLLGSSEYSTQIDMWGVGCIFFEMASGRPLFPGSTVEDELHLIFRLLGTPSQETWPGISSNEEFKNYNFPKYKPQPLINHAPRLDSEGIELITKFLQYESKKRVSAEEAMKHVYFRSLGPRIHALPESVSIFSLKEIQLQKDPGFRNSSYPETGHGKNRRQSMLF
inactive: erlotinib -0.156 | [1] -0.007 | [2] 0.173 | [3] 0.099 | [4] -0.114 | [5] 0.005 | [6] 0.046 | [7] 0.124 | [8] 0.068 | IRAK-1-4 Inhibitor I 0.055

CCT6A (UniProt P40227)
inactive: erlotinib -0.016 | [1] -0.043 | [2] 0.002 | [3] 0.001 | [4] -0.008 | [5] 0.001 | [6] 0.019 | [7] 0.008 | [8] -0.022 | IRAK-1-4 Inhibitor I -0.023

CANX isoform 2 (UniProt P27824)
inactive: erlotinib 0.007 | [1] -0.027 | [2] 0.048 | [3] 0.004 | [4] 0 | [5] -0.007 | [6] -0.042 | [7] 0 | [8] 0.013 | IRAK-1-4 Inhibitor I 0.003

CHCHD4 isoform 2 (UniProt Q8N4Q1)
inactive: erlotinib -0.069 | [1] -0.06 | [2] -0.068 | [3] -0.028 | [4] -0.111 | [5] -0.018 | [6] -0.073 | [7] -0.044 | [8] 0.009 | IRAK-1-4 Inhibitor I 0.016

AVEN (UniProt Q9NQS1)
Sequence of UniProt Q9NQS1 (Q9NQS1 whole entry, looked up): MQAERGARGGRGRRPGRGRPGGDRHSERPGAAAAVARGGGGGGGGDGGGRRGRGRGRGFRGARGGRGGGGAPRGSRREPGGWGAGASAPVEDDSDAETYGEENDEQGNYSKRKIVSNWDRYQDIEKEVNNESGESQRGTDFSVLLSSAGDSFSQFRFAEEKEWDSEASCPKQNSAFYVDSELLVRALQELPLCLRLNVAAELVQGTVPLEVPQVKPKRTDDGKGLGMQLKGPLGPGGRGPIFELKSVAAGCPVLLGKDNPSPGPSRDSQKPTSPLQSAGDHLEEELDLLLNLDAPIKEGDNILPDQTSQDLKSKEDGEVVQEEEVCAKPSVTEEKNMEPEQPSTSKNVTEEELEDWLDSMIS
inactive: erlotinib 0.111 | [1] 0.077 | [2] -0.205 | [3] -0.079 | [4] 0.183 | [5] 0.06 | [6] 0.055 | [7] -0.023 | [8] -0.013 | IRAK-1-4 Inhibitor I -0.096

AUH (UniProt Q13825)
inactive: erlotinib 0.003 | [1] -0.031 | [2] 0.083 | [3] -0.042 | [4] 0.111 | [5] 0.027 | [6] -0.035 | [7] 0.026 | [8] -0.045 | IRAK-1-4 Inhibitor I -0.008

ATG4B (UniProt Q9Y4P1)
inactive: erlotinib 0.012 | [1] 0.002 | [2] -0.022 | [3] -0.024 | [4] 0.028 | [5] -0.019 | [6] -0.007 | [7] 0.008 | [8] -0.004 | IRAK-1-4 Inhibitor I 0.019
